According to PubChem BioAssay AID1159580 (chemical genetic matrix, 2015):
Screen size: about 5,500 compounds; about 2,000 (36%) were called active. Another 18% or so got no clear call; they are omitted. Rule as the data show it: active = normalized growth mostly below about 0.91 (no sharp cut-off); inconclusive = no clear call, values can overlap the other calls; inactive = mostly above about 0.92. This is one part of the list.

Assay: chemical genetic growth profiling, strain panel (AID 1159580);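 also: tested at 20 µM; growth read once vehicle control cultures reached saturation at 30 °C; 1 = growth at the plate median or of vehicle wells; lower values mean less growth of the strain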
Settings: growth OD
[1] = S. cerevisiae deletion strains, locus YAL013W, strain DEP1, active compounds read low
[2] = S. cerevisiae deletion strains, locus YGR229C, strain SMI1, active compounds read low
[3] = S. cerevisiae deletion strains, locus YJR075W, strain HOC1, active compounds read low
[4] = S. cerevisiae deletion strains, locus YMR263W, strain SAP30, active compounds read low
[5] = S. cerevisiae deletion strains, locus YMR307W, strain GAS1, active compounds read low

Measured: normalized growth

CCC(=O)c1ccc2c(c1)N(CC(C)N(C)C)c1ccccc1S2 (configuration not stated)
inactive: [1] 0.983 | S. cerevisiae deletion strains, locus YBR021W, strain FUR4, active compounds read low 0.88 | S. cerevisiae deletion strains, locus YBR229C, strain ROT2, active compounds read low 0.994 | S. cerevisiae deletion strains, locus YCL029C, strain bik1, active compounds read low 1.02 | S. cerevisiae deletion strains, locus YDL035C, strain GPR1, active compounds read low 0.979 | S. cerevisiae deletion strains, locus YDL074C, strain BRE1, active compounds read low 0.95 | S. cerevisiae deletion strains, locus YDL101C, strain DUN1, active compounds read low 0.986 | S. cerevisiae deletion strains, locus YDL134C, strain PPH21, active compounds read low 0.96 | S. cerevisiae deletion strains, locus YDL185W, strain tfp1, active compounds read low 0.995 | S. cerevisiae deletion strains, locus YDL192W, strain arf1, active compounds read low 1.01 | S. cerevisiae deletion strains, locus YDR101C, strain arx1, active compounds read low 1.01 | S. cerevisiae deletion strains, locus YDR162C, strain NBP2, active compounds read low 0.988 | S. cerevisiae deletion strains, locus YDR318W, strain mcm21, active compounds read low 0.994 | S. cerevisiae deletion strains, locus YDR388W, active compounds read low 1 | S. cerevisiae deletion strains, locus YDR502C, strain sam2, active compounds read low 0.986 | S. cerevisiae deletion strains, locus YEL061C, strain CIN8, active compounds read low 0.998 | S. cerevisiae deletion strains, locus YER110C, active compounds read low 1.02 | S. cerevisiae deletion strains, locus YER155C, strain BEM2, active compounds read low 0.989 | S. cerevisiae deletion strains, locus YER167W, strain BCK2, active compounds read low 0.998 | S. cerevisiae deletion strains, locus YGL078C, strain dbp3, active compounds read low 1.01 | S. cerevisiae deletion strains, locus YGL086W, strain mad1, active compounds read low 0.99 | S. cerevisiae deletion strains, locus YGL248W, strain PDE1, active compounds read low 0.966 | S. cerevisiae deletion strains, locus YGR078C, strain PAC10, active compounds read low 0.992 | S. cerevisiae deletion strains, locus YGR135W, strain pre9, active compounds read low 0.97 | [2] 0.949 | S. cerevisiae deletion strains, locus YGR252W, strain gcn5, active compounds read low 0.806 | S. cerevisiae deletion strains, locus YHR030C, strain SLT2, active compounds read low 0.997 | S. cerevisiae deletion strains, locus YHR079C, strain IRE1 (second series), active compounds read low 1.01 | S. cerevisiae deletion strains, locus YHR094C, strain hxt1, active compounds read low 1.02 | S. cerevisiae deletion strains, locus YHR129C, strain ARP1, active compounds read low 0.993 | S. cerevisiae deletion strains, locus YHR200W, strain rpn10, active compounds read low 1 | S. cerevisiae deletion strains, locus YIL066C, strain RNR3, active compounds read low 0.985 | S. cerevisiae deletion strains, locus YIL073C, strain SPO22, active compounds read low 1.01 | S. cerevisiae deletion strains, locus YIL125W, strain kgd1, active compounds read low 1.01 | S. cerevisiae deletion strains, locus YIR030C, strain dcg1, active compounds read low 1.01 | S. cerevisiae deletion strains, locus YJL095W, strain BCK1, active compounds read low 0.889 | S. cerevisiae deletion strains, locus YJL134W, strain LCB3, active compounds read low 0.996 | S. cerevisiae deletion strains, locus YJL168C, strain set2, active compounds read low 1 | S. cerevisiae deletion strains, locus YJL187C, strain SWE1 (second series), active compounds read low 0.99 | S. cerevisiae deletion strains, locus YJR043C, strain POL32, active compounds read low 0.96 | [3] 0.99 | S. cerevisiae deletion strains, locus YKL009W, strain mrt4, active compounds read low 0.999 | S. cerevisiae deletion strains, locus YKL068W, active compounds read low 0.999 | S. cerevisiae deletion strains, locus YKL085W, strain MDH1 (second series), active compounds read low 0.999 | S. cerevisiae deletion strains, locus YKL085W, strain MDH1, active compounds read low 0.999 | S. cerevisiae deletion strains, locus YKL190W, strain CNB1, active compounds read low 0.99 | S. cerevisiae deletion strains, locus YKR001C, strain vps1, active compounds read low 0.967 | S. cerevisiae deletion strains, locus YLR039C, strain RIC1, active compounds read low 1.3 | S. cerevisiae deletion strains, locus YLR058C, strain SHM2, active compounds read low 0.985 | S. cerevisiae deletion strains, locus YLR102C, strain apc9, active compounds read low 1.02 | S. cerevisiae deletion strains, locus YLR262C, strain YPT6, active compounds read low 1.35 | S. cerevisiae deletion strains, locus YLR268W, strain sec22, active compounds read low 0.986 | S. cerevisiae deletion strains, locus YLR330W, strain CHS5, active compounds read low 0.996 | S. cerevisiae deletion strains, locus YLR342W, strain FKS1 (second series), active compounds read low 0.921 | S. cerevisiae deletion strains, locus YLR371W, strain rom2, active compounds read low 1.03 | S. cerevisiae deletion strains, locus YLR418C, strain cdc73, active compounds read low 0.9 | S. cerevisiae deletion strains, locus YML016C, strain PPZ1, active compounds read low 0.994 | S. cerevisiae deletion strains, locus YML032C, strain rad52, active compounds read low 0.982 | S. cerevisiae deletion strains, locus YML124C, strain tub3, active compounds read low 1.01 | S. cerevisiae deletion strains, locus YMR078C, strain ctf18, active compounds read low 1.01 | S. cerevisiae deletion strains, locus YMR223W, strain ubp8, active compounds read low 0.963 | [4] 0.973 | [5] 1.01 | S. cerevisiae deletion strains, locus YNL067W, strain RPL9B, active compounds read low 0.99 | S. cerevisiae deletion strains, locus YNL153C, strain GIM3, active compounds read low 0.98 | S. cerevisiae deletion strains, locus YNL233W, strain BNI4, active compounds read low 0.951 | S. cerevisiae deletion strains, locus YNL250W, strain rad50, active compounds read low 1.01 | S. cerevisiae deletion strains, locus YNL271C, strain bni1, active compounds read low 1.01 | S. cerevisiae deletion strains, locus YNL298W, strain CLA4, active compounds read low 1.01 | S. cerevisiae deletion strains, locus YNL307C, strain MCK1, active compounds read low 0.996 | S. cerevisiae deletion strains, locus YNR052C, strain pop2, active compounds read low 1 | S. cerevisiae deletion strains, locus YOL006C, strain TOP1, active compounds read low 0.852 | S. cerevisiae deletion strains, locus YOL012C, strain htz1 0.881 | S. cerevisiae deletion strains, locus YOL147C, strain pex11, active compounds read low 1.01 | S. cerevisiae deletion strains, locus YOR061W, strain CKA2, active compounds read low 0.999 | S. cerevisiae deletion strains, locus YOR069W, strain VPS5, active compounds read low 0.996 | S. cerevisiae deletion strains, locus YOR136W, strain idh2, active compounds read low 1 | S. cerevisiae deletion strains, locus YOR144C, strain elg1, active compounds read low 1.01 | S. cerevisiae deletion strains, locus YOR184W, strain ser1, active compounds read low 1.01 | S. cerevisiae deletion strains, locus YOR316C, strain cot1, active compounds read low 1.02 | S. cerevisiae deletion strains, locus YPL055C, strain LGE1, active compounds read low 0.949 | S. cerevisiae deletion strains, locus YPR119W, strain clb2, active compounds read low 1.01 | S. cerevisiae deletion strains, locus YPR141C, strain kar3, active compounds read low 1.01 | S. cerevisiae deletion strains, locus YPR163C, strain tif3, active compounds read low 1 | S. cerevisiae deletion strains, locus YPR167C, strain met16, active compounds read low 1.02 | S. cerevisiae deletion strains, strain wtn01, active compounds read low 0.99 | S. cerevisiae strains, strain wild type, active compounds read low 0.991

CCN(CC)C(C)C(=O)N1c2ccccc2Sc2ccccc21 (configuration not stated)
inactive: [1] 1 | S. cerevisiae deletion strains, locus YAL040C, strain CLN3, active compounds read low 1.02 | S. cerevisiae deletion strains, locus YCL061C, strain MRC1 (second series), active compounds read low 1.01 | S. cerevisiae deletion strains, locus YDR363W, strain ESC2, active compounds read low 1 | S. cerevisiae deletion strains, locus YER002W, strain NOP16, active compounds read low 1.02 | [2] 1.04 | [3] 1.07 | [4] 1.01 | [5] 0.999 | S. cerevisiae deletion strains, locus YNL128W, strain TEP1, active compounds read low 0.997 | S. cerevisiae deletion strains, locus YNL175C, strain NOP13, active compounds read low 1.04 | S. cerevisiae deletion strains, locus YNL197C, strain WHI3, active compounds read low 1.03 | S. cerevisiae deletion strains, locus YNL224C, strain SQS1, active compounds read low 1.02 | S. cerevisiae deletion strains, locus YOR083W, strain WHI5 (second series), active compounds read low 1.02 | S. cerevisiae deletion strains, locus YPL241C, strain CIN2, active compounds read low 1.01
